Bioassay records (PubChem BioAssay)
p53null 32C kill – kills p53 null cells at the permissive temperature; H1299-neo p53 null cells, ATP luminescence, 24 h, 32C; Potency, µM (highest dose often 46.1 µM), for the others: at the highest dose activity change, negative = cytotoxicity, hits mostly cytotoxic; actives 0.62% (n = 55,000);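 also: 0% = DMSO only and -100% = full killing by 100 µM tamoxifen; nearly all actives have a fitted effect of over 55% in size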
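ATP-content luminescence in p53-null H1299-neo cells after 24 h compound exposure (up to 46 uM) at 32C permissive temperature; 0% and 100% killing set by DMSO and 100 uM tamoxifen; Hill-equation AC50.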
p53null 39C tox – p53 null cell cytotoxicity, nonpermissive temperature; Potency, µM (titrated, usually from 46.1 µM), for inactives: at the top dose activity, negative = cell killing, actives largely listed as cytotoxic; actives 0.97% (n = 55,000); AID 904; H1299 p53-null (neo) cells, 39C, ATPlite viability, 24 h;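 also: 0% = DMSO only and -100% = full killing by 100 µM tamoxifen; nearly all actives have a fitted effect of over 50% in size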
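Temperature-shift cytotoxicity format: compound titrations on p53-null or A138V-expressing H1299 cells held 24 hr at 39C, cell ATP then measured, AC50 from Hill model.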
FH mod – Identification of activators of human fumarate hydratase by quantitative high-throughput screening; Fumarate hydratase, mitochondrial (Homo sapiens), P07954; FH coupled MDH/diaphorase resazurin fluorescence, 15 min; Potency, µM (series often up to 79.9 µM), without a hit: at the top dose activity change, negative = inhibition, actives largely listed as inhibitors; actives 0.22% (n = 54,000); also: the screen sought activators but most active calls are inhibition curves; nearly all actives have a fitted effect of over 45% in size
Target sequence (P07954 whole entry, looked up): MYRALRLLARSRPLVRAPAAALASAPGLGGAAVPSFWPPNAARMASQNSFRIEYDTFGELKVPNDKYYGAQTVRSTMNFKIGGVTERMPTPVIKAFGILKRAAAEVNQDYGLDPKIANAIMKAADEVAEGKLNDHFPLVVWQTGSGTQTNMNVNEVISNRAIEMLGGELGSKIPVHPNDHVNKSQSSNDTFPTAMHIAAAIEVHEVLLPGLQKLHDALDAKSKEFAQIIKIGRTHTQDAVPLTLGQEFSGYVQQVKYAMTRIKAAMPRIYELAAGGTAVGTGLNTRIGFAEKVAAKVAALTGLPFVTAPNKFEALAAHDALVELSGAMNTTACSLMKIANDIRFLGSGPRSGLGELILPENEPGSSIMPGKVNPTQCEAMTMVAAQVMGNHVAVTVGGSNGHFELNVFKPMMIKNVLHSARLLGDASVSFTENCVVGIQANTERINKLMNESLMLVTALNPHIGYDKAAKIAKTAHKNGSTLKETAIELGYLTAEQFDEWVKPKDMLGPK
* hit, by the source's call; u = inconclusive; x = not tested or not shown; [ ] = another dose, or the depositor's remark. Compounds with a hit are over-represented: about 1.2% of the library has one in this group of screens. Calls follow the shape of the dose curve; as a rule, active = well fitted curve in the direction sought with a large enough effect; inconclusive = small, poorly fitted or top-dose-only effect, or another doubt; inactive = no such curve, though single readings can be large; an effect the other way counts as inactive or inconclusive. Unless noted, % is scaled to controls: 0 for no effect and ±100 for the full control effect; potency is read from the fitted curve at half-maximal effect.

SMILES	p53null 32C kill	p53null 39C tox	FH mod
CCOc1ccc(-c2nnc(-c3ccc(OC)cc3)o2)cc1	-11.3%	3.3%	x
COC(=O)CN(c1ccccc1)S(=O)(=O)c1ccc(F)cc1	0.6%	6.3%	x
O=C(CC1(O)C(=O)N(CCc2ccccc2)c2ccc(Br)cc21)c1ccccc1O (stereo unspecified)	8.9%	u	u
CC(C)(C)n1ncc2c(=O)n(CC(=O)c3ccccc3)cnc21	-15.8%	12.6µM*	x
c1ccc(CSc2ccc(-c3ccco3)nn2)cc1	11.2µM*	u	x
CCS(=O)(=O)c1oc(-c2ccc(F)cc2)nc1S(=O)(=O)c1ccc(Br)cc1	49.3%	u	-3.1%
CCCN(CCC)CCNC(=O)C1CCN(c2nc3ccc(CC)cc3s2)CC1	u	u	-4.6%
O=C(CSc1ccc(-c2ccco2)nn1)NCc1ccc(Cl)cc1	-4.8%	x	x
O=S(=O)(/N=C/c1c(O)ccc2ccccc12)c1cccs1	x	x	15.8µM*
Cc1ccc(Cl)cc1NC(=O)c1cccc(NC(=O)N2CCSc3ncccc32)c1	4.5%	-4.3%	-12.1%
CC(C)c1ccc(C(=O)CC2(O)C(=O)N(CCc3ccccc3)c3ccc(Cl)cc32)cc1 (stereo unspecified)	68.3%	12.6µM*	u
CC(C)(Oc1ccc(-c2nc3cc(Cl)ccc3s2)cc1)C(=O)O	x	x	-1.9%
C[C@@H]1CC2OC(=O)C3=C2C(CCC3O)[C@@]12C[C@@H](c1ccoc1)OC2=O (stereo partly specified)	x	x	0.5%[53.3 µM]
CCOC(=O)c1ccc(N2C(=O)c3n[nH]c(-c4cccs4)c3C2c2cccc(O)c2)cc1 (stereo unspecified)	20µM*	20µM*	u
Cc1cc(C)cc(NC(=O)COCc2cc(-c3ccc4c(c3)OCO4)on2)c1	-7.3%	-18.5%	-29.4%
Cc1cc(-c2ccc(C)c(S(=O)(=O)Nc3ccccc3C(F)(F)F)c2)on1	u	11.2µM*	-6.3%
Cc1sc2c(c1C)C(c1ccc(Cl)cc1)=N[C@@H](CC(=O)Nc1ccc(OCCOCCOCCOCCNc3cccc4c3C(=O)N(C3CCC(=O)NC3=O)C4=O)cc1)c1nnc(C)n1-2 (stereo partly specified)	x	x	2.5%[53.3 µM]
CCCCCCOc1ccc(-c2nc3ccc(Br)cc3c(=O)o2)cc1	2.6%	-15.7%	2.4%
COc1cc(C2c3cc4c(c(O)c3CC(CO)C2C(=O)O)OCO4)cc(OC)c1O (stereo unspecified)	x	x	-1.0%[53.3 µM]
Fc1ccc(Nc2nc3nonc3nc2Nc2cccc(C(F)(F)F)c2)cc1	u	5.62µM*	u
Cc1ccccc1C(=O)Nc1nnc(SCc2cc(=O)n3ccccc3n2)s1	-5.9%	-9.5%	-6.8%
CCc1ccc2nc(N3CCC(C(=O)NCCC(C)C)CC3)sc2c1	u	6.31µM*	-23.6%
O=C(/C=C/Nc1ccccc1C(=O)O)c1cccs1	35.5µM*	x	x
CSc1oc(-c2ccc(F)cc2)nc1S(=O)(=O)c1ccccc1	-1.0%	25.7%	x
Cc1csc(-c2nnc(Nc3ccc(Oc4ncccc4-c4ccnc(N)n4)cc3)c3ccccc23)c1	x	x	-9.6%
SMILES	p53null 32C kill	p53null 39C tox	FH mod
CCCCN(C)CC(O)Cn1cc(/C=C/C(=O)c2ccc(OC)c(OC)c2)c2ccccc21 (stereo unspecified)	u	12.6µM*	-23.8%
O=C(N/N=C/c1cccs1)c1ccc(NC(=O)c2ccccc2Cl)cc1	x	35.8%	x
CCCCS(=O)(=O)c1oc(-c2ccc(F)cc2)nc1S(=O)(=O)c1ccccc1	17.8µM*	u	-20.8%
CC(C)(C)n1ncc2c(=O)n(CC(=O)NCc3ccco3)cnc21	0.5%	-27.6%	x
CCC(C)/C=C(C)/C=C/C(=O)C1CCC(O)C(C)(O)C1=O (stereo unspecified)	x	x	-0.2%
Cc1ccccc1N1CC(c2nc3ccccc3n2CCC2CCCCC2)CC1=O (stereo unspecified)	-9.5%	-2.6%	-16.2%
CCN1CCC[C@@H]1CNC(=O)c1ccc2c(c1)NC(=O)c1cccc(C)c1S2	x	x	8.7%
O=C1CC(c2nc3ccccc3n2CCCCOc2ccccc2)CN1c1ccccc1Cl (stereo unspecified)	u	12.6µM*	u
O=C1Nc2ccc(I)cc2/C1=C/c1cc(Br)c(O)c(Br)c1	x	x	28.2µM*
COc1ccc(CCNC(=O)CCCn2c(=O)c3ccccc3n(CC(=O)Nc3cc(Cl)ccc3C)c2=O)cc1OC	u	12.6µM*	-4.5%
CCOC(=O)c1ccc(N2C(=O)c3n[nH]c(-c4cccs4)c3C2c2ccc(CC)cc2)cc1 (stereo unspecified)	73.2%	-14.3%	u
CCOc1ccc(-c2nnc(-c3ccccc3)o2)cc1	u	12.6µM*	x
O=C(N/N=C/c1sc2ccccc2c1O)c1ccccc1	7.08µM*	x	x
Cc1cccc(C)c1NC(=O)Cn1c(=O)n(Cc2ccc(C(=O)NCc3ccco3)cc2)c(=O)c2sccc21	u	u	-21.1%
CCCn1c(=O)c2[nH]c(-c3ccc(OCC(=O)O)cc3)nc2n(CCC)c1=O	x	x	0.0%
CCCN1C(=O)C(O)(CC(=O)c2ccc(C(C)C)cc2)c2ccccc21 (stereo unspecified)	4.1%	-5.8%	-0.4%
Clc1ccc2nc(-c3ccc(N4CCOCC4)cc3)c(Nc3ccccc3)n2c1	-2.5%	18.8%	0.5%
CNc1cc([N+](=O)[O-])ccc1N/C=C/C(=O)c1cccs1	-14.7%	-16.6%	x
COc1ccc(Cl)cc1NC(=O)Cn1c(=O)n(CCCC(=O)NCCc2ccc(OC)c(OC)c2)c(=O)c2ccccc21	1.0%	u	-11.1%
NC(=O)C1CCN(C(=O)c2ccc(NC(=O)c3nsc4ccccc34)cc2)CC1	2.51µM*	2.82µM*	0.4%
C=CC(C)(O)CC/C=C(\C)C(=O)O[C@@H]1[C@@H](O)[C@H](OC(C)(C=C)CC/C=C(\C)C(=O)O)O[C@H](CO)[C@H]1OC(=O)/C(C)=C/CCC(C)(O)C=C (stereo partly specified)	x	x	8.5%[20.6 µM]
CC/C=C\CC1C(=O)C=CC1(CCCCC1CCC(=O)O1)OC(C)=O (stereo unspecified)	x	x	-0.3%[53.3 µM]
CCc1cccc(NC(=O)Cn2c(=O)n(CC(=O)NCCc3ccccc3)c(=O)c3ccccc32)c1	12.6µM*	12.6µM*	-1.6%
Fc1ccccc1-c1nc2ccn(Cc3ccc(-c4ccc(C(F)(F)F)cc4C(F)(F)F)nn3)cc-2n1	x	x	8.7%
O=C(CC1(O)C(=O)N(Cc2ccccc2)c2ccc(Br)cc21)c1ccccc1 (stereo unspecified)	u	12.6µM*	u
COc1cc(OC)c(/C=C2/C(=O)Nc3ccccc32)c(OC)c1	x	x	-22.7%[53.3 µM]
O=C(/C=C/c1cn(CC(O)CN2CCCCCC2)c2ccccc12)c1ccccc1 (stereo unspecified)	-8.9%	-21.5%	-23.1%
CCCN(CCC)CC(O)Cn1cc(/C=C/C(=O)c2ccc(C)cc2)c2ccccc21 (stereo unspecified)	u	u	-24.0%
